# Experimental data from PubChem BioAssay (NCATS).
# Activity calls are given as the source filed them.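 The calls were made as follows: active = compounds whose dose series gives a full or clear partial fitted curve of increased nuclear translocation; inconclusive = weak partial curve or effect only at the top dose; inactive = no dose-dependent translocation response.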
# Molecular target: Glucocorticoid receptor (Homo sapiens) (UniProt P04150)
# Assay: GR-GFP Redistribution (AID 450)
# Conditions: U2OS GR-GFP nuclear translocation, laser cytometry, 2 h
# Excerpt: NIH Molecular Libraries Screening Centers Network [MLSCN]
# NIH Chemical Genomics Center [NCGC]
# The glucocorticoid receptor (GR) Redistribution assay (BioImage) enables the visualization of GR cytoplasmic to nuclear translocation by the use of a GR-GFP fusion. GR is normally cytosolic, however ligands such as dexamethasone, cause nuclear translocation where the protein binds to response elements and interacts with various co-factors to modulate transcription. Because both functional agonists and antagonists can induce nuclear translocation, this assay can detect ligands regardless of their effects on gene expression. GR-GFP expressing U20S cells were used here. Dexamethasone was the positive control for translocation and data normalization. Detection of nuclear translocation was performed in 1536-well plates using the Acumen laser scanning plate cytometer (TTP LabTech). Validation of this assay and a detailed protocol have been described.
# NCGC Assay Protocol Summary:
# GR-GFP U2OS cells were maintained in DMEM with Glutamax and high glucose, 1% v/v penicillin-streptomycin, and 0.5 mg/mL Geneticin. For cell culture, 10% […] fetal bovine serum (FBS) was used (Invitrogen #26140-079). For cell plating 10% dextran, charcoal-stripped FBS (Hyclone SH30068.03) was used. U2OS cells were trypsin treated, suspended in medium, and passed through a 40 um basket filter. The cells were seeded at 600 cells/5 uL/well into clear-bottom black sided 1536-well plates and incubated for approximately 20 hrs, 37degC, 5%, CO2 in a tissue culture incubator. Twenty-three nL of compound was delivered by pin tool and the plates were incubated as above for 2 hrs. The compounds were tested as a 7-point titration ranging from 46 uM to 0.6 nM. The cells were fixed using the Kalypsys Washer/Dispenser station. The fixing protocol involved aspiration of the cell media, addition of 6 uL/well of PBS, aspiration of PBS, addition of 5uL/well of 100% methanol, aspiration of methanol, and addition of 3 uL/well PBS with 1.5 uM propidium iodide (PI). The plates were read by the Acumen Explorer using a 1 x 8 um scan of the whole well area. PI fluorescence triggered the collection of PI and GFP signals. A nuclei population was defined by a 10 to 100 um width and depth filter that eliminated small and large fluorescent particles. Two subpopulations of nuclei were then defined by peak intensity of GFP fluorescence to obtain translocated and untranslocated objects. The number of translocated objects was used for data normalization.
# Keywords: NIH Roadmap, MLSCN, MLI, MLSMR, sOGT, qHTS, NCGC
# Potency is read from the fitted curve at half-maximal effect.
# Chain of Glucocorticoid receptor (Homo sapiens) (P04150 whole entry, looked up): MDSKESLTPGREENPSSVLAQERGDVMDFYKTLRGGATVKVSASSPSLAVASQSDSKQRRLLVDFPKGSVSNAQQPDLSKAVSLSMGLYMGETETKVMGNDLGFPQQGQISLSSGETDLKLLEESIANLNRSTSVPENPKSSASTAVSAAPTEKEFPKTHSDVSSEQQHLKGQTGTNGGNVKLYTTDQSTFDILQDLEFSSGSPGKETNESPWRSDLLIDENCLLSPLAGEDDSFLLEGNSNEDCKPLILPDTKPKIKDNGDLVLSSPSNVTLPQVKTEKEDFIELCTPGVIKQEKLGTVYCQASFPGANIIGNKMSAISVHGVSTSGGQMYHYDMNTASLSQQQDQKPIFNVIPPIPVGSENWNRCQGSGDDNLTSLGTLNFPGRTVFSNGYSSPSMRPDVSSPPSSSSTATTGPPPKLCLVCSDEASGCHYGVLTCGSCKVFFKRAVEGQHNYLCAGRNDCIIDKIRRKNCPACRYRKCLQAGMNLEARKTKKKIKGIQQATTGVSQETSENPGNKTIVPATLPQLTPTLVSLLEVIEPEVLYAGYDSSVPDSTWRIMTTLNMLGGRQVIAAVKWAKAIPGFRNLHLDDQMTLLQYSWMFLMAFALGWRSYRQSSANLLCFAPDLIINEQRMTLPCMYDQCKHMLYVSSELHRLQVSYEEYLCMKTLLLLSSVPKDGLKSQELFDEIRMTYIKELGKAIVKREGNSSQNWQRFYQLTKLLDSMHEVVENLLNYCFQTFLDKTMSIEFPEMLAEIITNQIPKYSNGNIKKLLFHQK
row,SMILES,Potency
1,Cc1ccc(S(=O)ON2CCC(C(=O)O)(c3ccccc3)CC2)cc1 (stereo not given),> 46 µM (inactive)
2,O=C(O)C[C@H]1OCC=C2CN3CC[C@]45c6ccccc6N[C@@H]4[C@H]1[C@H]2C[C@H]35,> 46 µM (inactive)
3,C[C@@]12Cc3cnc(-c4ccccc4)nc3C[C@@H]1CC[C@@H]1[C@H]3CC[C@@](C)(O)[C@]3(C)CC[C@@H]12,> 46 µM (inactive)
4,CC(C)[C@@]1(NC(=O)[C@@H]2C=C3c4cccc5[nH]cc(c45)C[C@@H]3N(C)C2)O[C@]2(O)[C@H]3CCCN3C(=O)[C@H](Cc3ccccc3)N2C1=O,> 46 µM (inactive)
5,O=[As](O)(O)c1ccc(N=Nc2ccc(O)cc2)cc1,> 46 µM (inactive)
6,C=C[C@@H]1CN2CC[C@H]1C[C@H]2[C@H](O)c1ccnc2ccccc12,> 46 µM (inactive)
7,Cc1ncc([N+](=O)[O-])n1CCN=[N+]=[N-],> 46 µM (inactive)
8,O=[As](O)(O)c1ccc(NCc2ccccc2)cc1,> 46 µM (inactive)
9,C[C@@]12CC[C@H](O[C@@H]3O[C@H](CO)[C@@H](O)[C@H](O)[C@@H]3O)C[C@@H]1CC[C@H]1[C@H]2CC[C@@]2(C)[C@@H](C3=CCOC3=O)CC[C@]12O,> 46 µM (inactive)
10,NCCc1c[nH]c2ccc(OC(=O)C(=O)O)cc12,> 46 µM (inactive)
11,NNc1c(C(N)=O)c2c(N)ncnc2n1[C@@H]1O[C@H](CO)[C@@H](O)[C@@H]1O,> 46 µM (inactive)
12,O=C(O)C(O)(c1ccc(-c2ccccc2)cc1)c1ccc(-c2ccccc2)cc1,> 46 µM (inactive)
13,Oc1ccc(CCNCc2cc3c(cc2Br)OCO3)cc1,> 46 µM (inactive)
14,CSCC[C@@H](N)P(C)(=O)O,> 46 µM (inactive)
15,C[C@@H](Cc1ccc(Cl)cc1Cl)NO,> 46 µM (inactive)
16,C1C[C@@H]2CN(CCCN3CCOCC3)[C@@H](C1)O2,> 46 µM (inactive)
17,N[C@H](CCl)C(=O)O,> 46 µM (inactive)
18,O=C(O)[C@@H](O)[C@@H](O)[C@@H]1[O][Sb][O][C@@H]1CO,> 46 µM (inactive)
19,CN(C)CS/C(N)=N/[C@H](O)C(Cl)(Cl)Cl,> 46 µM (inactive)
20,FC(F)(F)c1nc2ccc(SSc3ccc4nc(C(F)(F)F)[nH]c4c3)cc2[nH]1,> 46 µM (inactive)

row,SMILES,Potency
1,O=C(O)c1cc(N=Nc2ccc([As](=O)(O)O)cc2)ccc1O,> 46 µM (inactive)
2,C[C@@H]1CC[C@@H]2N(C1)C[C@H]1[C@@](O)([C@H](O)C[C@]3(O)[C@H]4CC[C@H]5[C@]6(O)O[C@]4(C[C@]13O)[C@@]5(C)CC[C@@H]6O)[C@@]2(C)O,> 46 µM (inactive)
3,CCc1ccc(CCN2CCCCC2)nc1,> 46 µM (inactive)
4,CC1(C)CCC(C)(C)c2c1ccc(O)c2Cc1c(O)ccc2c1C(C)(C)CCC2(C)C,> 46 µM (inactive)
5,CC(=O)c1c(O)c(C)c(O)c(Cc2c(O)c3c(c(C(=O)/C=C\c4ccccc4)c2O)OC(C)(C)C=C3)c1O,> 46 µM (inactive)
6,CC(=O)O[C@H]1CC[C@@]2(C)[C@@H](CC[C@H]3[C@H]2CC(=O)[C@]2(C)[C@@H]3C[C@@H](N3CC3)[C@H]2C(C)=O)C1,> 46 µM (inactive)
7,S=P(C1CCCCC1)(C1CCCCC1)[C@H](c1cccnc1)N1CCCC1,> 46 µM (inactive)
8,N[C@@H](CSC1c2ccccc2-c2ccccc21)C(=O)O,> 46 µM (inactive)
9,N[C@H](Cc1ccc(N(CCCl)CCCl)cc1)C(=O)O,> 46 µM (inactive)
10,C[C@]1(O)CC[C@H]2[C@@H]3[C@@H](O)CC4=CC(=O)CC[C@@]4(C)[C@H]3CC[C@]21C,> 46 µM (inactive)
11,Nc1c(C(=O)Nc2ccc([As](=O)(O)O)cc2)cnc2nnnn12,> 46 µM (inactive)
12,C[C@]12CC[C@@H]3[C@H](CCC4=CC(=O)CC[C@]43C)[C@]1(O)CC[C@@]2(O)C(=O)CO,0.822 µM (active)
13,C[C@@]12CC[C@H]3[C@@H](CC[C@H]4C[C@@H](O)CC[C@]43C)[C@H]1CC[C@@H]2C(=O)C[C@H](O)C(F)(F)F,> 46 µM (inactive)
14,C[C@@H]1[C@@H](C)N1C[C@H](O)Cn1ccnc1[N+](=O)[O-] (stereo not given in full),> 46 µM (inactive)
15,Nc1nc(N)c(N=Nc2ccc([As](=O)(O)O)cc2)c(=O)[nH]1,> 46 µM (inactive)
16,C[C@]12CC[C@H](O)CC1=CC[C@@H]1[C@H]2CC[C@]2(C)C(=O)CC[C@H]12,> 46 µM (inactive)
17,O=C(O)c1cccc([As]=[As]c2cccc(C(=O)O)c2)c1 (stereo not given),> 46 µM (inactive)
18,COC(=O)[C@@H]1c2cc3c(c(O)c2[C@@H](O)C[C@]1(C)O)C(=O)c1c(O)cc2c(c1C3=O)O[C@H]1O[C@@]2(C)[C@@H](O)[C@H](N(C)C)[C@H]1O,> 46 µM (inactive)
19,COc1cc2c3cc1Oc1c(O)c(OC)cc4c1[C@@H](Cc1ccc(cc1)Oc1cc(ccc1O)C[C@H]3N(C)CC2)N(C)CC4,> 46 µM (inactive)
20,COc1cc2c(cc1O)C[C@@H]1c3c(cc(O)c(OC)c3-2)CCN1C,> 46 µM (inactive)
